Experimental findings from PubChem BioAssay (EPA / NIEHS) are described below.

SMILES strings stand for the structures. Activity calls are given as the source filed them. How the source made its calls: active means hit-call score of the fitted dose curve at least 0.9, where 1 is the maximum; inconclusive means response in the unintended direction; inactive means score below 0.9.

The nature of this test: CPHEA_Stoker_NIS_Cytotoxicity: Cytotoxicity Assessment for CPHEA's Radioactive Iodide Uptake (RAIU) Assay for Sodium/Iodide Symporter (NIS) Inhibition, Stoker and Laws Labs (AID 2283897).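 On AC50: active means loss of ATP signal versus DMSO meaning cytotoxicity.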 As for the experimental part:
CPHEA_Stoker_NIS is a cell-based, single-readout assay that uses hNIS-HEK293T-EPA, a novel human kidney cell line expressing human NIS, with measurements taken at 2 hours after chemical dosing in a 96-well plate. This radioactive iodide uptake (RAIU) assay is used to identify inhibitors of NIS-mediated iodide uptake. A parallel cytoxicity assay (Cell Titer Glo, Promega) was also run in the same cell line.CPHEA_Stoker_NIS_Cytotoxicity is one of 2 assay components measured from the CPHEA_Stoker_NIS assay. It is designed to make measurements of atp content, a form of viability reporter, as detected with bioluminescence signals by Luciferase-coupled ATP quantitation technology.Data from the assay component CPHEA_Stoker_NIS_Cytotoxicity was analyzed at the endpoint, CPHEA_Stoker_NIS_Cytotoxicity, in the positive analysis fitting direction relative to DMSO as the negative control and baseline of activity. Using a type of viability reporter, measures of ATP content for loss-of-signal activity can be used to understand the viability. To generalize the intended target to other relatable targets, this assay endpoint is annotated to the cell cycle intended target family, where the subfamily is cytotoxicity.
hNIS-HEK293T-EPA cells were seeded with a MultiFlo FX dispenser (BioTek, Winooski, VT) into ScintiPlate-96 microplates (Perkin Elmer, Waltham, MA) at a density of 4.0x10^4 cells per well in 200uL growth media and incubated for 40 hours before experimentation. On day of the assay, carrier-free 125I (Perkin-Elmer, Waltham, MA; specific activity: 17.4Ci/mg) was diluted with Hanks' balanced salt solution (Sigma, St. Louis, MO) supplemented with 10mM HEPES (uptake buffer; pH 7.4) at 5uCi/mL (288pg 125I/mL uptake buffer; 2.30nM). The assay was initiated by washing cells twice with 200uL uptake buffer using a 96-well Tecan HydroSpeed plate washer (Tecan, Mannedorf, Switzerland). Uptake buffer (59.7uL) was then added back to each well. Chemical samples (350nL at 200X) were administered using the HDR tool as previously described to achieve a 1X chemical/0.5% final DMSO concentration with subsequent addition of 10uL of 125I dilution (final [125I]: 329pM; 2.88pg/well) for a final reaction volume of 70uL/well. Cells were incubated at room temperature for 2 hours and then washed twice with 200uL ice cold uptake buffer. All uptake buffer was aspirated from wells, plates were sealed, and read on a MicroBeta2 plate reader (Perkin Elmer, Waltham, MA) using a detection protocol to measure CPM corresponding to intracellular 125I concentration. Each chemical concentration (0.001, 0.01, 0.1, 1.0, 10, and 100uM) was assayed in triplicate with three independent biological replicate plates (3 sequential cell passages). Additionally, a concentration response of NaClO4 (0.001, 0.01, 0.1, 1.0, 10, and 100uM) served as a positive control inhibition curve on each RAIU assay plate. DMSO control wells were assayed on each plate as a measure of maximum iodide uptake for normalization and determination of intra- and inter-assay variation. (Toxicol In Vitro, 2017, 40:66-78).
Consider `OC[C@H]1O[C@@H]2O[C@H]3[C@H](O)[C@@H](O)[C@@H](O[C@H]4[C@H](O)[C@@H](O)[C@@H](O[C@H]5[C@H](O)[C@@H](O)[C@@H](O[C@H]6[C@H](O)[C@@H](O)[C@@H](O[C@H]7[C@H](O)[C@@H](O)[C@@H](O[C@H]8[C@H](O)[C@@H](O)[C@@H](O[C@H]9[C@H](O)[C@@H](O)[C@@H](O[C@H]1[C@H](O)[C@H]2O)O[C@@H]9CO)O[C@@H]8CO)O[C@@H]7CO)O[C@@H]6CO)O[C@@H]5CO)O[C@@H]4CO)O[C@@H]3CO`, for which the outcome was inactive.
For the compound `O=[N+]([O-])c1ccc(O)cc1C(F)(F)F`, the outcome was inactive.
On to `CCCCCCCCCCCCCCN(CCO)CCO`, for which the outcome was inactive.
The same measure, in the same setting: then `BrCc1cccc(Oc2ccccc2)c1`, with “inactive”; and `O=C(CC(=O)c1ccccc1)c1ccccc1`, with “inactive”.
On the same count and under the same terms, the result for `O=c1c(O)c(-c2ccc(O)cc2)oc2cc(O)cc(O)c12` reads “inactive”.
Regarding `CC(CN=Cc1ccccc1O)N=Cc1ccccc1O` (stereo not drawn), the outcome was inactive.
Same read-out and setting: the result for `C=C(C)C(=O)OCCOC1CC2CC1C1C=CCC21` (stereo not drawn) reads “inactive”.
Still for that read-out and setting: the result for `CCCCCCC(=O)c1ccccc1` reads “inactive”; that for `Clc1ccc(C(c2ccccc2Cl)C(Cl)Cl)cc1` (stereo not drawn), “inactive”; that for `CCCCCCCCSCCO`, “inactive”.
The same measure, in the same setting: the result for `CCCCCC(C=O)=Cc1ccccc1` reads “inactive”.
As to `[O-]n1ccccc1=S.[O-]n1ccccc1=S.[Zn+2]`, the result was inactive.
The same measure, in the same setting: then `C=C1CC[C@H](O)C/C1=C/C=C1\CCC[C@]2(C)[C@@H]([C@H](C)/C=C/[C@H](C)C(C)C)CC[C@@H]12`, with “inactive”.
The same measure, in the same setting: the result for `c1ccc(Oc2ccccc2)cc1` reads “inactive”.
Same read-out and setting: the result for `O=CCc1ccccc1` reads “inactive”.
For the compound `CCCCCCCCC=CCCCCCCCC1=NCCN1CCO`, the result was inactive.
The same measure, in the same setting: then `CCCCCCCCc1ccc(S(=O)(=O)O)cc1`, with “inactive”; and `CCOc1ccc(N=Nc2ccc(C=Cc3ccc(N=Nc4ccc(OCC)cc4)cc3S(=O)(=O)O)c(S(=O)(=O)O)c2)cc1`, with “inactive”.
Still for that read-out and setting: then `CCOC(=O)[C@@H](C)Oc1ccc(Oc2nc3ccc(Cl)cc3o2)cc1`, with “inactive”; and `COc1ccc(N=Nc2cc(C)c(N=Nc3ccc(S(=O)(=O)O)cc3)cc2OC)cc1`, with “inactive”; and `CCc1cc(C(C)(C)C)c(O)c(C(C)(C)C)c1`, with “inactive”.
On to `CCCCC(CC)COC(=O)c1ccc(O)cc1` (stereo not drawn), for which the concentration at half-maximal activity (AC50) was 83.9 µM (active).
In the case of `OCC#CCO`, the outcome was inactive.
`Cc1ccc(S(=O)(=O)Oc2ccc(N=Nc3ccc(-c4ccc(N=Nc5c(O)ccc6cc(S(=O)(=O)O)cc(S(=O)(=O)O)c56)c(C)c4)cc3C)cc2)cc1`: the half-maximal activity concentration (AC50) is 13 µM (active).
`CCCCCCCCCCCCN1CCCCCC1=O`: the outcome was inactive.
The same measure, in the same setting: the result for `O=C(c1ccccc1)C(O)c1ccccc1` (stereo not drawn) reads “inactive”.
Take `C[C@H]1O[C@@H](O[C@H]2[C@@H](O)C[C@H](O[C@H]3[C@@H](O)C[C@H](O[C@H]4CC[C@@]5(C)[C@H](CC[C@@H]6[C@@H]5C[C@@H](O)[C@]5(C)[C@@H](C7=CC(=O)OC7)CC[C@]65O)C4)O[C@@H]3C)O[C@@H]2C)C[C@H](O)[C@@H]1O`: the outcome was inactive.
